The values below come from ChEMBL document CHEMBL1857833, “Screening and optimization of specific chemical series against human African Trypanosomiasis (HAT)”.

One may read the % inhibition as the drop in the measured response relative to a control, in per cent.

The whole screen tested about 4,400 compounds, of which about 390 (8.9%) showed an effect of 50% or more. For the sample, strong results were picked, then their nearest neighbours and some compounds at random.

The subject of this assay is Trypanosoma brucei. Briefly: DNDI: Inhibition of Human African Trypanosomiasis, SBRI 427, in vitro at 2 ug.mL-1. Format: functional.
As to `CN(Cc1coc(-c2ccccc2F)n1)Cc1cccc2ccccc12`, the “% inhibition” value is -49%.

On to `CC1CC(C)CN(/C(=N\O)c2cccnc2Oc2c(F)cccc2F)C1` (stereo not drawn), for which the “% inhibition” value is on record as 28%.

Take `CCCN(CC)Cc1coc(-c2cccc(OCC)c2)n1`: the “% inhibition” value is 20%.

Regarding `Cc1ccc(/C(=N/O)NCC(C)(C)C)c(Oc2ccc3ccccc3c2)n1`, the “% inhibition” value amounted to 96%.

For the compound `Brc1ccc(-c2nc(CN3CCCCCC3)co2)cc1`, the “% inhibition” value was determined as 72%.

Take `CC1CC(N/C(=N\O)c2cccnc2Oc2c(F)cccc2F)CC(C)(C)C1` (stereo not drawn): the “% inhibition” value is given as 98%.

`Cc1ccc(/C(=N/O)N2CC=CC2)c(OCc2cccc(F)c2)n1`: the “% inhibition” value turned out to be -19%.

`CSc1ccccc1Oc1ncccc1/C(=N/O)N1CCCCC1`: the “% inhibition” value is reported as 8%.

Regarding `O/N=C(/c1ccnc(Oc2cccc(F)c2)c1)N1CCC=N1`, the “% inhibition” value came to 4%.

Regarding `Cc1cc(C)cc(Oc2ccc(/C(=N/O)NC3CCCCC3)cn2)c1`, the “% inhibition” value was 99%.

`Clc1ccccc1-c1nc(CNC2CCN(Cc3ccccc3)CC2)co1`: the “% inhibition” value turned out to be 20%.

Take `CCCN/C(=N\O)c1cccnc1Oc1ccccc1`: the “% inhibition” value is 8%.

With `O/N=C(\NCc1ccccc1)c1cccnc1Oc1ccc2c(c1)CCCC2`, the “% inhibition” value is given as -4%.

Turning to `Cc1cc(N/C(=N\O)c2ccc(C)nc2Oc2ccc3oc4ccccc4c3c2)on1`, the “% inhibition” value was found to be 20%.

With `CCc1nccn1Cc1coc(-c2cc(OC)c(OC)c(OC)c2)n1`, the “% inhibition” value is listed as 9%.

Take `Fc1ccc(-c2nc(CN(Cc3ccccn3)Cc3ccccn3)co2)cc1`: the “% inhibition” value was 48%.

Regarding `CCOc1ccc(-c2nc(CNCCCN(C)c3ccccc3)co2)cc1`, the “% inhibition” value is reported as 42%.

As to `COc1cc(C)ccc1Oc1nc(C)ccc1/C(=N/O)N1C(C)C=CC1C` (stereo not drawn), the “% inhibition” value is listed as -2%.

In the case of `Cc1cccc(N2CCN(Cc3coc(-c4ccc(O)cc4)n3)CC2)c1C`, the “% inhibition” value worked out at 3%.

For `COC(=O)C1CCN(/C(=N\O)c2cccnc2OCC(F)(F)F)CC1`, the “% inhibition” value was 12%.

In the case of `CCOc1ccccc1CN/C(=N\O)c1cccnc1OCc1ccccc1F`, the “% inhibition” value worked out at 55%.

For the compound `COc1ccc(CCN(C)Cc2coc(-c3ccc(Br)cc3)n2)cc1OC`, the “% inhibition” value is 65%.

With `Cc1cc(C)cc(CN/C(=N\O)c2ccc(C)nc2Oc2cc(Cl)ccc2Cl)c1`, the “% inhibition” value was 64%.

Turning to `Cc1cc(C)cc(CN/C(=N\O)c2ccc(C)nc2Oc2ccc(C)cc2C)c1`, the “% inhibition” value was determined as 18%.

For `CC1CCN(/C(=N\O)c2ccc(Oc3c(F)c(F)cc(F)c3F)nc2)CC1`, the “% inhibition” value turned out to be 9%.

Turning to `CCC(CC)N/C(=N\O)c1cccnc1OCC1CCCCC1`, the “% inhibition” value came to 98%.

With `COCC(C)N/C(=N\O)c1cccnc1Oc1ccc(C(C)C)cc1` (stereo not drawn), the “% inhibition” value is given as 99%.

For the compound `CCCN(CCC)Cc1coc(-c2cccs2)n1`, the “% inhibition” value is 22%.

On to `Cc1ccc(Oc2cc(/C(=N/O)N3CCCCCC3)ccn2)c(C)c1`, for which the “% inhibition” value is reported as 98%.

For the compound `Cc1cc(C)cc(Oc2ccc(/C(=N/O)NCC(C)C)cn2)c1`, the “% inhibition” value was determined as 90%.

Consider `Cc1ccc(/C(=N/O)NCC(C)C)c(Oc2cccc(C(C)C)c2)n1`, for which the “% inhibition” value is 3%.

For the compound `CSc1ccc(Oc2cc(/C(=N/O)NC3CCCCC3)ccn2)cc1`, the “% inhibition” value is 21%.

Turning to `COc1cccc(-c2nc(CN3CCN(c4ccccc4OC)CC3)co2)c1`, the “% inhibition” value is listed as -9%.

Consider `CCn1nccc1NCc1coc(-c2ccc(F)cc2)n1`, for which the “% inhibition” value is -5%.

Regarding `CCCCN(C)Cc1coc(-c2ccc(OC)cc2)n1`, the “% inhibition” value came to 9%.

For the compound `COc1ccc(Oc2nc(C)ccc2/C(=N/O)NC2CCC(C)CC2)cc1` (stereo not drawn), the “% inhibition” value is recorded as 47%.

In the case of `CCOc1ccc(-c2nc(Cn3nc(N)cc3C)co2)cc1`, the “% inhibition” value stood at 99%.

In the case of `O/N=C(\NCc1ccccc1F)c1cccnc1Oc1ccc(F)cc1`, the “% inhibition” value is given as 51%.

For the compound `O=Cc1nccn1Cc1coc(-c2ccc(F)cc2)n1`, the “% inhibition” value is recorded as -8%.

Regarding `CCCC1=NCCN1Cc1coc(-c2cccc(OCC)c2)n1`, the “% inhibition” value was 2%.

`CCOc1ccccc1CN/C(=N\O)c1ccc(C)nc1Oc1ccc(C)cc1`: the “% inhibition” value was 67%.

As for `Nc1cc(-c2ccccc2)n(Cc2coc(-c3ccc(OC(F)(F)F)cc3)n2)n1`, the “% inhibition” value came out at -3%.

Take `Cc1ccc(-c2nc(CNC3CCCCCCC3)co2)cc1`: the “% inhibition” value turned out to be 71%.

For `Cc1nccn1/C(=N\O)c1ccnc(Oc2ccc(Cl)cc2)c1`, the “% inhibition” value amounted to 5%.

As for `CC1CCC(C)N1/C(=N\O)c1cccnc1OCC(C)(C)C` (stereo not drawn), the “% inhibition” value was found to be 93%.

As to `CN(Cc1coc(-c2ccc(O)cc2)n1)C(c1ccccc1)c1ccccc1`, the “% inhibition” value is -30%.

`FC(F)(F)c1ccc(-c2nc(Cn3ccnc3)co2)cc1`: the “% inhibition” value is recorded as -3%.

For the compound `O/N=C(\NCc1cccnc1)c1ccc(Oc2cc(Cl)ccc2Cl)nc1`, the “% inhibition” value is 8%.

In the case of `Oc1ccc(-c2nc(CNCc3ccccc3)co2)cc1`, the “% inhibition” value is on record as 1%.

Turning to `CCCCCC(C)NCc1coc(-c2ccc(OC)cc2)n1` (stereo not drawn), the “% inhibition” value turned out to be 23%.

Consider `Fc1ccc(-c2nc(CN3CCC(N4CCCCC4)CC3)co2)cc1`, for which the “% inhibition” value was 4%.

For the compound `CCN(CC)c1cccc(Oc2ncccc2/C(=N/O)N2CCCC2)c1`, the “% inhibition” value is recorded as -7%.

For `Cc1cc(Oc2ccc(/C(=N/O)NC3CCc4ccccc43)cn2)cc(C(C)C)c1` (stereo not drawn), the “% inhibition” value was found to be 35%.

With `Cc1ccc(Oc2cc(/C(=N/O)NCC(C)(C)C)ccn2)c(C)c1`, the “% inhibition” value is given as 96%.

As to `COc1cccc(-c2nc(Cn3cnc(-c4ccccc4)c3)co2)c1`, the “% inhibition” value was determined as -15%.

Turning to `C1=C(CCNCc2coc(-c3cccs3)n2)CCCC1`, the “% inhibition” value is listed as -10%.

As for `CC(C)COc1ncccc1/C(=N/O)N1C(C)CCCC1C` (stereo not drawn), the “% inhibition” value worked out at 6%.

As for `Cc1ccc(/C(=N/O)NCc2ccccn2)c(Oc2cc(Cl)ccc2Cl)n1`, the “% inhibition” value was 30%.

For `Cc1ccc(/C(=N/O)NC2CC2)c(OCc2ccncc2)n1`, the “% inhibition” value was 19%.

With `O/N=C(/c1cccnc1Oc1ccc(F)cc1)N1CCCCCC1`, the “% inhibition” value came to 1%.

As to `O/N=C(\NC1CCCC1)c1cccnc1Oc1ccc2c(c1)CCCC2`, the “% inhibition” value came to 1%.

Consider `CC(C)COc1ncccc1/C(=N/O)NCc1ccccc1`, for which the “% inhibition” value worked out at 37%.

In the case of `CSc1ccccc1Oc1ncccc1/C(=N/O)NCc1cccs1`, the “% inhibition” value is given as 28%.

Turning to `CC(NCc1coc(-c2cccc(F)c2)n1)C(C)(C)C` (stereo not drawn), the “% inhibition” value is on record as 8%.

Consider `COc1ccc(Oc2ncccc2/C(=N/O)NC2CCCCC2)cc1`, for which the “% inhibition” value amounted to 98%.

In the case of `COc1cc(-c2nc(CNCC(c3ccccc3)c3ccccc3)co2)cc(OC)c1OC`, the “% inhibition” value was found to be 22%.

Regarding `Cc1ccc(/C(=N/O)NCc2ccc(C)o2)c(OCc2ccccc2F)n1`, the “% inhibition” value stood at 18%.

Regarding `CCOc1cccc(-c2nc(CNC(CC)c3ccccc3)co2)c1` (stereo not drawn), the “% inhibition” value was determined as 27%.

Consider `CCOc1ccccc1-c1nc(CNCc2ccc(C(F)(F)F)cc2)co1`, for which the “% inhibition” value is given as 6%.

Consider `O/N=C(/c1cccnc1Oc1ccc2ccccc2c1)N1CCC2CCCCC2C1` (stereo not drawn), for which the “% inhibition” value amounted to 100%.

On to `Cc1cc(C)cc(Oc2ccc(/C(=N/O)NCc3ccccc3)cn2)c1`, for which the “% inhibition” value was -3%.

Turning to `COc1ccc(Oc2cc(/C(=N/O)NCC3CCCO3)ccn2)cc1` (stereo not drawn), the “% inhibition” value is on record as 34%.

With `COc1ccc(CN/C(=N\O)c2cccnc2Oc2c(F)cccc2F)cc1`, the “% inhibition” value is on record as -7%.

On to `Cc1ncn(Cc2coc(-c3ccc(Br)cc3)n2)c1C=O`, for which the “% inhibition” value came to 10%.

Consider `COc1ccc(Oc2nc(C)ccc2/C(=N/O)NCC2CCCCC2)cc1`, for which the “% inhibition” value was 24%.

For `COC(=O)C1CCN(/C(=N\O)c2cccnc2Oc2ccccc2SC)CC1`, the “% inhibition” value was 18%.

As to `CC(C)COc1ncccc1/C(=N/O)NCc1ccco1`, the “% inhibition” value was 3%.

With `Cc1ccc(-c2nc(CN(C)c3cccc(C)c3)co2)cc1`, the “% inhibition” value worked out at 21%.

For `CN(C)CC(C)(C)CNCc1coc(-c2ccc(C(C)(C)C)cc2)n1`, the “% inhibition” value is reported as 9%.

Consider `COc1ccc(Oc2nc(C)ccc2/C(=N/O)N2CCCc3ccccc32)cc1`, for which the “% inhibition” value amounted to 11%.

Regarding `COc1cccc(-c2nc(CNc3ccc(C(C)=O)cc3)co2)c1`, the “% inhibition” value is listed as 18%.

`O/N=C(\NCC1CCCCC1)c1ccc(Oc2ccc3ccccc3c2)nc1`: the “% inhibition” value was 6%.

In the case of `COc1cc(C)ccc1Oc1ncccc1/C(=N/O)NCc1ccccn1`, the “% inhibition” value worked out at -7%.

`Brc1ccc(-c2nc(CNCCCN3CCOCC3)co2)cc1`: the “% inhibition” value is -12%.

As for `Cc1ccc(Oc2nc(C)ccc2/C(=N/O)N2CCN(c3ccccc3)CC2)c(C)c1`, the “% inhibition” value is recorded as 15%.

Turning to `c1ccc(Oc2ccc(NCc3coc(-c4cccc5ccccc45)n3)cc2)cc1`, the “% inhibition” value is 1%.

Take `COc1cc(C)ccc1Oc1nc(C)ccc1/C(=N/O)N1CCCC1`: the “% inhibition” value is given as 13%.

Take `CC(C)c1nccn1Cc1coc(-c2ccc(OC(F)(F)F)cc2)n1`: the “% inhibition” value amounted to 56%.

As for `Cc1cccc(Oc2nc(C)ccc2/C(=N/O)NCc2ccccc2)c1`, the “% inhibition” value worked out at 6%.

`Cc1ccc(-c2nc(Cn3nc(N)cc3C)co2)cc1`: the “% inhibition” value is reported as 99%.

Consider `CCCN(CC1CC1)/C(=N\O)c1ccc(C)nc1Oc1cccc2cnccc12`, for which the “% inhibition” value is 23%.

Regarding `O/N=C(\NCC1CCCCC1)c1ccc(Oc2cccc3ccccc23)nc1`, the “% inhibition” value is given as 24%.

As to `Cc1ccc(/C(=N/O)NCc2ccco2)c(Oc2cc(Cl)ccc2Cl)n1`, the “% inhibition” value stood at 62%.

`CCC(CC)N/C(=N\O)c1ccc(C)nc1Oc1ccc(C)cc1`: the “% inhibition” value is recorded as 70%.

Consider `Cc1ccc(/C(=N/O)N(C)c2ccccc2)c(Oc2ccc(Cl)cc2)n1`, for which the “% inhibition” value was determined as 22%.

Consider `Oc1ccc(-c2nc(CNC3CCN(Cc4ccccc4)C3)co2)cc1` (stereo not drawn), for which the “% inhibition” value is listed as 33%.

For the compound `CN1CCCC1CCN/C(=N\O)c1cccnc1Oc1cccc(C(F)(F)F)c1` (stereo not drawn), the “% inhibition” value is 3%.

For the compound `COC[C@H]1CCCN1Cc1coc(-c2ccc(O)cc2)n1`, the “% inhibition” value is recorded as 16%.

In the case of `CC1CCC(N/C(=N\O)c2cccnc2OCC(C)(C)C)CC1` (stereo not drawn), the “% inhibition” value is 5%.

On to `COc1cc(C)ccc1Oc1nc(C)ccc1/C(=N/O)NCC1CCCCC1`, for which the “% inhibition” value is given as 0%.

Regarding `CCCN(Cc1coc(-c2cccc(C)c2)n1)c1ccccc1`, the “% inhibition” value came to 7%.

`COc1cccc(Oc2ccc(/C(=N/O)NC3CCC(C)CC3)cn2)c1` (stereo not drawn): the “% inhibition” value is reported as 89%.

For `COCCN(/C(=N\O)c1ccc(Oc2ccc(C)cc2C)nc1)C(C)C`, the “% inhibition” value is reported as 5%.

Turning to `CCN(Cc1coc(-c2cccc(OC)c2)n1)c1cccc2ccccc12`, the “% inhibition” value amounted to 11%.

For the compound `CCOc1ccc(-c2nc(CN(C)CCc3ccc(OC)c(OC)c3)co2)cc1`, the “% inhibition” value is listed as -3%.

For the compound `O/N=C(\NCc1cc(F)ccc1F)c1ccc(Oc2cccc3cccnc23)nc1`, the “% inhibition” value is 4%.

`CSc1ccc(Oc2cc(/C(N)=N/O)ccn2)cc1`: the “% inhibition” value came to 21%.

As for `CC(NCc1coc(-c2ccc(O)cc2)n1)C1CCCCC1` (stereo not drawn), the “% inhibition” value is given as 0%.
